# Experimental data taken from PubChem BioAssay (NCI).
# This is part of a sample that, as a whole, favours compounds with a hit. Of some 83,000 tested, about 20% had one in any assay.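 Growth was measured after 48 h exposure to one concentration of compound in 96-well plates. Values under 10 count as active.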 Values without a mark were called inactive. Active and inactive are the calls of the source.
# Columns and labels:
# Test in all cases: NCI-60 one-dose screen, 48 h (100 = growth as untreated, 0 = no growth, -100 = all killed)
# Settings in all cases: 10 µM unless noted
# [1] = tested on: NCI-H23 lung
# [2] = tested on: NCI-H226 lung
# [3] = tested on: NCI-H322M lung
# [4] = tested on: HOP-62 NSCLC
# [5] = tested on: NCI-H460 lung
# [6] = tested on: HOP-92 NSCLC
# [7] = tested on: NCI-H522 lung
# [8] = tested on: A549/ATCC NSCLC
# [9] = tested on: 786-0 renal
# [10] = tested on: COLO 205 colon
SMILES,growth [1],growth [2],growth [3],growth [4],growth [5],growth [6],growth [7],growth [8] [%],growth [9],growth [10]
O[C@H]1CO[C@H]2[C@@H]1OC[C@@H]2Oc1ccc(Nc2nc(Nc3ccc(F)c(Cl)c3)ncc2F)cc1Cl,101%,96.9%,101%,118%,106%,101%,98.4%,102,97.7%,116%
CC(=O)c1ccc2c(c1)CCN2,102%,102%,101%,96.8%,117%,82.5%,91%,98,108%,102%
COc1ccc(-c2nc3sc4c(c3c(=O)[nH]2)CCCC4)c2ccccc12,32.6%,50.8%,37.6%,10.4%,0.61% (active),12.3%,1.5% (active),15.8,10.6%,-32.9% (active)
CC(=O)Nc1ccc(C(=O)/C=C/c2ccccc2)cc1,96.1%,83.5%,88.9%,101%,98.3%,47.8%,53%,76.3,58.3%,102%
CNC=O,85.7%,102%,97.5%,107%,101%,92%,94.9%,88.8,102%,97.7%
Cn1ccc(Cc2cnc(N)s2)n1,101%,98.8%,102%,100%,106%,98.1%,84.3%,84.3,101%,105%
O=c1[nH]c(NCc2nnnn2-c2ccc(Br)cc2)nc2sc3c(c12)CCCC3,97.6%,94.3%,91.1%,94.1%,100%,94.5%,72.2%,77.4,88%,97.9%
O[C@H]1CO[C@H]2[C@@H]1OC[C@@H]2Oc1ccc(Nc2ccnc(Nc3ccc(O[C@H]4CO[C@H]5[C@@H]4OC[C@@H]5O)c(Cl)c3)n2)cc1Cl,-1.73% (active),4.09% (active),-4.12% (active),-28.9% (active),1.27% (active),-20% (active),-4.53% (active),21.7,24.7%,12%
O=C(C[C@@]1(O)C(=O)Nc2c(Cl)ccc(Cl)c21)c1ccc(C2CC2)cc1,37.5%,46.4%,53.1%,34.2%,6.3% (active),75.5%,19.4%,38.1,–,1.09% (active)
CCN(CC)S(=O)(=O)c1ccc(O)c(NC(=O)c2[nH]c(C)c(C(C)=O)c2CCc2ccc(Cl)cc2)c1,19.6%,62.5%,54.7%,48.9%,50.2%,38.2%,11.9%,–,73.4%,–
Cc1nc2ccccc2c(/C=C/c2ccc(Cl)cc2)c1C(=O)/C=C/c1ccc(Cl)cc1,-19.7% (active),-40.6% (active),5.27% (active),-7.32% (active),-76.3% (active),-59.9% (active),-14.6% (active),56.9,–,-24.5% (active)
Nc1nc(N)c(-c2ccc(Cl)cc2)c(/C=C/c2ccc([N+](=O)[O-])cc2)n1,90.8%,91.4%,46.8%,100%,11.4%,76.1%,97.4%,–,99.3%,–
C[C@@H]1C(=O)N(C[C@H](Cc2ccccc2)NC(=O)OCc2ccccc2)[C@]1(Cc1ccccc1)C(=O)OC(C)(C)C,71.8%,62.2%,86.7%,80.2%,66.6%,54.5%,45%,47.2,–,62%
Oc1[nH]c2ccccc2c1/C=c1/cc2c(c(-c3ccc(F)cc3)n1)=Nc1ccccc1-2,-5.74% (active),19.4%,58.7%,-47.3% (active),-23.6% (active),-17.9% (active),-58% (active),–,-76.8% (active),–
Cc1ccc(/C=C(\C#N)n2nnc3cc(Cl)c(Cl)cc32)cc1,24.8%,-9.44% (active),49.5%,33.8%,12.8%,-7.83% (active),17.3%,–,5.73% (active),–
Fc1ccc(Nc2nc(Nc3ccc(-c4nc5ccccc5[nH]4)cc3)c3cn[nH]c3n2)cc1,71%,86.9%,84.8%,85.6%,47.5%,79%,65.9%,73.1,–,27.8%
CN(C)c1ccc(/C=C/c2c(F)cccc2F)cc1,83.9%,94.1%,92.7%,74.4%,107%,81%,76.4%,–,105%,–
CS(=O)(=O)c1ccc(-c2[nH]c3ccc(F)cc3c2/C=N/NC(N)=S)cc1,38.1%,63.1%,48.8%,34.2%,3.52% (active),55.8%,5.14% (active),–,40.3%,–
O=C(/C=C/C12c3ccccc3C(c3ccccc31)C1C(=O)N(c3ccc(Cl)cc3)C(=O)C12)c1ccccn1 (stereo not given),-22.6% (active),-49.3% (active),11.3%,5.06% (active),-32.3% (active),-53.7% (active),-6.34% (active),–,-60.7% (active),–
CCN(CC)CC(O)CNc1c2ccc(Cl)cc2nc2ccc(OC)cc12 (stereo not given),-39.1% (active),46.7%,-27.1% (active),-47.1% (active),0.742% (active),-13.9% (active),-65.7% (active),–,-16.1% (active),–
COC(=O)Nc1nc2ccc(C(=O)C3CC3)cc2[nH]1,33.8%,149%,50.9%,38.1%,2.65% (active),53.5%,-37.6% (active),–,29.2%,-34.1% (active)
Clc1ccc(-c2nnc(-c3ccco3)o2)cc1,91.9%,91.7%,93.6%,80.9%,108%,72.6%,99.1%,–,86.8%,–
N#Cc1c(-c2ccccc2)nc(SCC2CO2)nc1N1CCOCC1 (stereo not given),71.4%,75%,65.8%,54.3%,67.6%,18.3%,57.9%,–,65.5%,–
Nc1c(-c2nc3ccc(Br)cc3c(=O)[nH]2)nnn1-c1ccccc1,82.6%,107%,71.5%,87%,43.5%,94.7%,73.9%,–,87.6%,–
CN(CCC(=O)/C(=C\c1ccccc1)c1ccc(Cl)cc1)Cc1ccccc1,29.2%,65.6%,71.2%,47.6%,42.2%,82.9%,-45.9% (active),–,-64.5% (active),–
C=C(C)[C@@H]1CC[C@]2(CNCCO)CC[C@]3(C)[C@H](CC[C@@H]4[C@@]5(C)CCC(N)[C@@](C)(CO)[C@@H]5CC[C@]43C)[C@@H]12 (stereo not given in full),46.8%,94.1%,47.5%,-53.7% (active),-56.4% (active),38.8%,-77.2% (active),–,-58.1% (active),–
CCCNCC(=O)Nc1ccc(C(=O)OC(C)(C)CC)cc1,102%,95%,97%,99.7%,104%,74.4%,66.6%,–,90.8%,–
O=C1CSC(c2ccccc2Cl)N1c1nnc(Cn2cnnc2)o1 (stereo not given),51.7%,78.8%,87.1%,37.3%,34.2%,43%,101%,–,41.9%,–
